Data on 69 compounds can be found in ChEMBL document CHEMBL3988442, “University of Dundee, Small-Polar-MMV Screening Library” (2021).

Molecules are shown by their SMILES. Among all 48,000 compounds or so, about 13,000 (27%) showed an effect of 50% or more. Some of the results follow.

In this assay the test system is Wolbachia pipientis. Briefly: Anti-Wolbachia Cell-Based Screen. Also noted: scale not given: in the data most compounds retested in dose-response had high values. The following applies: 5 µM. Format: functional.
With `CC(=O)NCCNC(=O)c1cc(Br)c2c(c1)OCCO2`, the “Percent Effect” value is recorded as -14.07%. To `CC(CCn1cccn1)NCc1n[nH]c2c1CCCCC2` (centres undefined) belongs -18.85%. To `CC(O)CN1CCC(CNCc2cccc(OC(C)C)c2)CC1` (centres undefined) belongs -7.306%. To `O=C(NC1CC1)C1CCCN(c2cc(-n3cncn3)ncn2)C1` (centres undefined) belongs -0.5146%; to `CC1=NOC(C(=O)N2CCC(O)(c3ccc4nc(C)ccc4c3)CC2)C1` (centres undefined), -15.54%; to `CCn1c(C2CCCN(Cc3cc(C)cc(C)c3)C2)nn(C)c1=O` (centres undefined), 14.99%. With `COCCO[C@H]1CCN(Cc2cnn(C)c2)[C@H]1Cc1cccnc1`, the “Percent Effect” value came to 86.22%. With `NC(=O)N1CC[C@H](O)[C@@H]1Cc1ccccc1`, the “Percent Effect” value is listed as 106.8%.

For the compound `Cc1noc(C2CCCN(CC(=O)N3CCc4ccccc4C3)C2)n1` (centres undefined), the “Percent Effect” value is 4.147%. In the case of `COCC(=O)Nc1ccc(C)cc1-c1nc(C2CC2)no1` it was 104.3%; in that of `O=C(Nc1ccccc1Oc1cccc(F)c1)C1CCS(=O)(=O)C1` (centres undefined), 17.61%.

`CC(C)NC(=O)c1cccc(Oc2ccc3nncn3n2)c1`: the “Percent Effect” value was 131.1%. Turning to `O=C(NCC(O)c1ccc(F)cc1F)c1cccnc1O` (centres undefined), the “Percent Effect” value is recorded as -11.89%. To `Cc1ccc2c(n1)N(CCN(C)C)CCN(C(=O)c1cscn1)C2.O=C(O)C(F)(F)F.O=C(O)C(F)(F)F` belongs 28.27%; to `Cc1ccc(CN(C)C(=O)CN2CCc3ccccc3C2)o1`, 87.7%; to `CN(CC(=O)NC1(C#N)CCCC1)C1CCCN(c2cccnn2)C1` (centres undefined), 1.351%. In the case of `CC(C)n1cnnc1CN(C)C(=O)c1cc(COc2ccccc2)[nH]n1` it was -4.684%; in that of `c1ccc(CN2CCc3ncnc(-c4cncnc4)c3CC2)nc1`, -4.171%.

Regarding `CCn1nc(CC(C)C)cc1C(=O)NCc1c(C)cc(C)nc1OC`, the “Percent Effect” value turned out to be 140.7%. To `COc1ccc(C[C@H]2CN(c3cc(OC)ncn3)CC[C@H]2OC)cc1.O=C(O)C(F)(F)F` belongs -1.133%; to `CC(C)n1cc(CN2CCCN(C(=O)c3cccnc3O)CC2)cn1`, -1.686%. `CN(C)c1ncccc1CNS(=O)(=O)c1cc(F)cc(F)c1`: the “Percent Effect” value is recorded as 128.3%. In the case of `O=C(NCCN1CCCCC1)c1cccc(Cl)c1Cl` it was -2.651%. As for `Cc1ccc(C)c(C(=O)NC2CCC(N3C(=O)CCC3=O)CC2)c1` (centres undefined), the “Percent Effect” value was 7.383%. In the case of `O=C(O)C(F)(F)F.O=C1CC(c2ccncc2)C2(CCN(C(=O)NC3CC3)CC2)N1` (centres undefined) it was -11.64%. `CCC1CN(CC(=O)NCC(C)C)CCO1` (centres undefined): the “Percent Effect” value was 14.46%.

Consider `CC(=O)N(CCc1nc(-c2cc(C(N)=O)co2)cs1)C(C)C`, for which the “Percent Effect” value is given as -2.269%. In the case of `COc1ccc(CNC(=O)Cc2csc(C(C)=O)c2)cc1` it was 2.837%; in that of `Cc1cccc(C(=O)N2CCCCC2c2ccc(CN(C)C)cc2)n1` (centres undefined), -0.9167%; in that of `Cc1ccc2nc(C3CCCN3Cc3cccc(CCN)c3)[nH]c2c1` (centres undefined), -6.155%. On to `CN1CCC(c2cccc(Cc3ccc(C(F)(F)F)cc3)n2)CC1`, for which the “Percent Effect” value is on record as 90.57%.

`CCn1cnnc1CNC(=O)N1CCCCCC1`: the “Percent Effect” value is recorded as 138.5%. In the case of `CN(Cc1cccnc1)CC1CN(C(=O)C2CC2)Cc2nccn2C1.O=C(O)C(F)(F)F.O=C(O)C(F)(F)F` (centres undefined), the “Percent Effect” value is -3.173%. To `CCN1CCN(C(=O)C(C)SC)CC1` (centres undefined) belongs -3.808%; to `O=C(CNc1ccc(OC2CCOC2)cc1)NCc1cccs1` (centres undefined), 90.04%. Take `CCn1cc(N2Cc3nc(N4CCOCC4)ncc3C2=O)cn1`: the “Percent Effect” value is given as 28.99%. Turning to `Cc1cccc(OC2CCN(S(=O)(=O)Cc3cccc(F)c3)CC2)n1`, the “Percent Effect” value is given as -8.664%. As to `Cc1cnc(C(=O)N2C[C@H](N3CCOCC3)[C@@H]3OCCC[C@@H]32)cn1`, the “Percent Effect” value amounted to 115.1%. For `COc1ccc(C2=CCN(C(=O)C3CCCN(C(N)=O)C3)CC2)cc1` (centres undefined), the “Percent Effect” value is 7.391%. For `Cc1ccc(CN2CCOC3(CCCN(c4cccc(F)c4)C3)C2)o1.O=C(O)C(F)(F)F.O=C(O)C(F)(F)F` (centres undefined), the “Percent Effect” value was determined as -11.31%. For the compound `O=C(O)[C@@H]1CN(C(=O)c2ccc(F)c(F)c2)C[C@H]1c1cccc(F)c1`, the “Percent Effect” value is on record as 133.7%. In the case of `Cc1ncc(CN2CCC(CNS(=O)(=O)C3CC3)C2)cn1` (centres undefined) it was -9.849%; in that of `COCC(c1cccc(C(F)(F)F)c1)N(C)C(=O)c1cc(C)n[nH]1` (centres undefined), -9.299%; in that of `COCCC(=O)N1CCC(NC(=O)c2cscc2C)CC1`, 4.5%. To `CS(=O)(=O)NC[C@]12COC[C@H]1CN(C(=O)c1ccoc1)C2` belongs -2.074%. In the case of `COc1cccc2[nH]cc(CCNC(=O)N3CCCC3CO)c12` (centres undefined) it was -6.356%; in that of `CCN(C)S(=O)(=O)N(CC)Cc1cccc(-c2ccncc2)c1`, 31.71%. Regarding `CSc1ccc(CN2CCCC3(CNC(=O)c4ccccc4O3)C2)cc1` (centres undefined), the “Percent Effect” value worked out at 103.9%.

With `CCOC(=O)C1=NOC(Cc2cc(OC)c3c(c2)OCO3)C1` (centres undefined), the “Percent Effect” value amounted to 92.3%.

Turning to `CO[C@H]1COCCN(C(=O)c2ccno2)C1`, the “Percent Effect” value was -14.2%. In the case of `CCOc1ccc(C2CC(=O)Nc3c2c(=O)nc2sccn32)cc1` (centres undefined) it was 17.16%. On to `CC(C)C1Nc2ccccc2C(=O)N1CC(=O)Nc1nc2c(s1)CCC2` (centres undefined), for which the “Percent Effect” value came to 128.1%. For `CC(=O)NCC1CCN(Cc2nc(C3CC3)no2)CC1`, the “Percent Effect” value came to 21.76%.

In the case of `Cc1ccc(CN2CC(C(=O)NC(C)C)C3(CCOCC3)C2)s1.O=C(O)C(F)(F)F` (centres undefined), the “Percent Effect” value came out at 1.411%. In the case of `O=C(O)C(F)(F)F.O=C(c1c[nH]cn1)N1CCC(F)(F)C2(CCN(c3ncccn3)C2)C1` (centres undefined), the “Percent Effect” value came out at 7.042%. For `CN(CC1CCOC1)S(=O)(=O)c1cccc(C(=O)N2CCOCC2)c1` (centres undefined), the “Percent Effect” value is 110.2%. To `CC(Nc1cccc(Oc2ccc(C#N)cn2)c1)C(=O)NC1CC1` (centres undefined) belongs 4.844%; to `c1cc(-c2noc(CN3CCc4c(ncn4C4CC4)C3)n2)cs1`, 0.1339%. To `CC(=O)N1CCCC1c1cccc(NCc2ccccc2F)n1` (centres undefined) belongs 111.2%.

In the case of `O=C(NCCn1ccnc1)N1CCN(Cc2ccco2)CC1`, the “Percent Effect” value is 103.9%. In the case of `Cc1ccc([C@@H]2CN(C(=O)c3ccon3)C[C@H]2NC(=O)C2CC2)cc1` it was -0.9032%. Turning to `Cc1nc(C(C)Nc2nc3c(s2)c(C)nn3C)n[nH]1` (centres undefined), the “Percent Effect” value is 87.1%.

On to `N#CCCN(c1ccc(F)cc1)S(=O)(=O)CC1CCCCO1` (centres undefined), for which the “Percent Effect” value is -8.338%.

On to `CSc1ccc(OCCN2CCNC(=O)CC2)cc1`, for which the “Percent Effect” value was 106.2%. Take `COC(=O)C1CCN(C(=O)c2cc(Br)ccc2-n2cnnn2)CC1`: the “Percent Effect” value is listed as 122.5%. Take `O=C1CO[C@H]2CN(S(=O)(=O)c3ccccc3)C[C@H]2N1Cc1ccccc1`: the “Percent Effect” value is -0.9845%. In the case of `O=C(Cc1ccccn1)N1CCC2(CCCN(CC3CCOCC3)C2)C1` (centres undefined) it was -4.093%; in that of `COc1cccc(C(C)N2CCN(S(C)(=O)=O)CC2)c1` (centres undefined), -19.03%. In the case of `CCc1ccccc1OCCN1C[C@@H](NS(C)(=O)=O)[C@H](C(C)C)C1` it was 0.8676%.
